Source: PubChem BioAssay AID2778 (National Center for Advancing Translational Sciences (NCATS), 2010)
Inconclusive results are not listed. The source made the active and inactive calls. Calls come from the whole dose curve; as a rule, active = well fitted inhibition curve with a large enough effect; inconclusive = small, poorly fitted or top-dose-only effect, or effect the other way; inactive = flat fitted curve, though single readings scatter.

molecular target: Menin (Homo sapiens) (UniProt O00255); assay: Confirmation of Inhibitors Targeting the Menin-MLL Interaction in MLL Related Leukemias: Confirmation in an HTRF (commercial TR-FRET) Assay using His-tagged menin and biotin-labeled MLL peptide; details: His-menin / biotin-MLL peptide binding; series mostly up to 126 µM; activity change, negative = inhibition: at the top concentration
Outline: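 HTRF: His6-menin (200 nM) and biotin-MLL-w.t. peptide (80 nM) preincubated 15 min, then compounds 1 hr at ambient, before Eu-cryptate anti-His (3.5 nM) and streptavidin-XL665 (10 nM) for 1 h; 50 mM Tris-HCl pH 7.5, 50 mM NaCl, 1 mM DTT, BSA.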
% is set by controls: 0 for no effect and ±100 for the full control effect; potency is the fitted concentration of half-maximal effect.

Menin (Homo sapiens), sequence (O00255 whole entry, looked up): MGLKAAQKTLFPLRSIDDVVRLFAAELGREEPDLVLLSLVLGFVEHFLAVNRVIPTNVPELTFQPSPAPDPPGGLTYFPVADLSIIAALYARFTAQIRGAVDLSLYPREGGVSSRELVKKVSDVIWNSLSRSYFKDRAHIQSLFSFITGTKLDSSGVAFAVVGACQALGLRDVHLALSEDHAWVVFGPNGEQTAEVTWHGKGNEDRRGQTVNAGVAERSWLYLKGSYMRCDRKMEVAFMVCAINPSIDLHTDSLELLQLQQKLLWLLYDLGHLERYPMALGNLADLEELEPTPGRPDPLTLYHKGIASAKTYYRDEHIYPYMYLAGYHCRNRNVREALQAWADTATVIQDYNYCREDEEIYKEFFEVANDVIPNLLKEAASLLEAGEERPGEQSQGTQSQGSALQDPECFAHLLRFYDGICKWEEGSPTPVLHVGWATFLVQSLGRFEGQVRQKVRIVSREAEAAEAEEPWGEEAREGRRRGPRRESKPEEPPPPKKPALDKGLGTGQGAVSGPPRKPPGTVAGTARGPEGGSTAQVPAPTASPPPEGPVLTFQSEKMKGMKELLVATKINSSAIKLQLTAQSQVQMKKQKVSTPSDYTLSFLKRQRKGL

SMILES	activity change, negative = inhibition	Potency
CN(C)CCc1c[nH]c2ccc(CC3COC(=O)N3)cc12 (stereo not given)	-6.18% [at 383 µM] (inactive)	–
Cn1ncc2c(N3CCCCC3)nc(NCCCO)nc21	-5.5% (inactive)	–
COc1ccc(OC)c(C2C3=C(N=c4s/c(=C\c5cccc(O)c5)c(=O)n42)c2ccccc2CC3)c1 (stereo not given)	-16.6% (inactive)	–
C[C@@H]1CN(C(=O)c2nc3ccc(Cl)cn3c2CNCC[C@@H]2C[C@@H]3C=C[C@H]2C3)C[C@H](C)O1	-3.93% (inactive)	–
CCOC(=O)Cn1c2ccccc2n2nc(CCC(=O)O)c(=O)nc12	-0.0741% (inactive)	–
O=C(Cn1c(=O)c2c3c(sc2n(Cc2ccccc2)c1=O)CCCC3)NCCO	2.77% [at 383 µM] (inactive)	–
Cc1ccc(S(=O)(=O)c2cc(OC(=O)c3ccco3)ccc2OC(=O)c2ccco2)cc1	-10.5% (inactive)	–
CCn1cnc2c1c(=O)n(CC(=O)O)c(=O)n2Cc1ccccc1	-1.56% [at 383 µM] (inactive)	–
Cc1ccccc1-c1n[nH]c(=S)n1C	6% (inactive)	–
COC(=O)Cc1c(C)nc2nc(-c3ccc(OC)cc3)[nH]n2c1=O	-3.42% [at 383 µM] (inactive)	–
O=C(c1cc2c(=O)n3ccccc3nc2s1)N1CCOCC1	-10.9% [at 383 µM] (inactive)	–
CCCN1CCN(CC(O)COC(c2ccc(OC)cc2)c2ccc(OC)cc2)CC1 (stereo not given)	-2.05% (inactive)	–
COc1cc(SC)ccc1C(=O)Nc1cccc(C2OCCCO2)c1	-11.9% [at 383 µM] (inactive)	–
Cc1nn(-c2ccccc2)c2nc(N)c(C(N)=O)cc12	11.3% (inactive)	–
O=C1CCNc2c(Cl)cc(Cl)cc21	4.84% (inactive)	–
O=C(/C=C/c1ccccc1)NC(NC(=S)Nc1cc(Cl)ccc1Cl)C(Cl)(Cl)Cl (stereo not given)	-16.1% [at 383 µM] (inactive)	–
O=[N+]([O-])CC(c1ccccc1)P(=O)(c1ccccc1)c1ccccc1 (stereo not given)	0.121% (inactive)	–
Cc1cc2cc(C(c3nnnn3CC3CCCO3)N3CCCc4ccccc43)c(=O)[nH]c2cc1C (stereo not given)	-8.66% (inactive)	–

SMILES	activity change, negative = inhibition	Potency
CS(=O)(=O)c1ccc2nc(NC(=O)Nc3cccc(Cl)c3)sc2c1	–	112 µM (active)
O=S(=O)(Nc1cccc(-c2cn3cccnc3n2)c1)c1ccccc1	-4.98% [at 383 µM] (inactive)	–
Cc1cccc(Nc2nnc(SCC(=O)NC(=O)Nc3ccc4c(c3)OCCO4)s2)c1	-25.2% (inactive)	–
COc1ccc(NC(=O)N2CC[C@@]3(CCCN(C(=O)c4csnn4)C3)C2)cc1	-2.47% (inactive)	–
CCCCCC1CCC(C(=O)NCCN2CCOCC2)CC1 (stereo not given)	10.1% (inactive)	–
COc1ccc2[nH]c(=O)c(CN(Cc3cccs3)C(=S)Nc3cccc(C)c3)cc2c1	-20% (inactive)	–
C/C(=N\Nc1ccc(Cl)c(C(=O)O)c1)c1ccc[nH]1	6.1% (inactive)	–
CN1CCN(CC(=O)Nc2ccc(S(=O)(=O)N(C)C)cc2)CC1	0.239% (inactive)	–
Cc1ccc(NC(=O)CN(C)C(=O)COc2cccc3cccnc23)cc1	-4.79% [at 383 µM] (inactive)	–
O=C1Cc2ccccc2Sc2c(OCCN3CCCCC3)cccc21	-10.9% (inactive)	–
O=C(Nc1nccs1)C(Br)C(Br)c1ccccc1 (stereo not given)	-8.15% [at 383 µM] (inactive)	–
COc1ccccc1/C=C/C(=O)NC(=S)Nc1ccc(S(=O)(=O)N(C)c2ccccc2)cc1	-19.3% (inactive)	–
CCCOc1ccc(C(=O)NNC(=S)NC(=O)c2cc(-c3ccc(Cl)cc3)nc3ccccc23)cc1	-18% [at 383 µM] (inactive)	–
COc1cc(OC)cc(C(=O)N/N=C/c2ccc(OC)c(COc3ccc4ccccc4c3)c2)c1	-18.7% (inactive)	–
O=c1[nH]nc(Cc2ccc(-c3ccc(Cl)cc3)o2)c2ccccc12	-18.4% (inactive)	–
NC(=O)c1cc2ccccc2o/c1=N/NC(=O)c1cccc(F)c1	12.1% (inactive)	–
Clc1ccc(-c2nnc(-c3ccccc3)nc2-c2c[nH]c3ccccc23)cc1	-19.6% (inactive)	–
